According to article PMC11996681, “Interfacial water confers transcription factors with dinucleotide specificity”:

Columns and labels:
Test in all cases: HT-SELEX; SELEX buffer: 10.4 mM Tris-HCl pH 7.5, 51.4 mM NaCl, 1.4 mM MgCl2, 4% glycerol, 100 uM EGTA, 0.7 mM DTT, 3.7 ug/ml poly-dI-dC, 1.4 uM ZnSO4; room temperature (2); high values mean tight binding
Conditions in all cases: protein: recombinant; dsDNA, one strand shown
[1] = molecular target: BARHL2 DBD ctrl (unmutated, SELEX) (human, UniProt Q9NY43 227-293)
Chain of BARHL2 DBD ctrl (unmutated, SELEX) (Q9NY43 227-293, stated change not applied): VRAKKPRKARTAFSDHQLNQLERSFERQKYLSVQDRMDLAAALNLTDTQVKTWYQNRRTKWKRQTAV

[2] = molecular target: BARHL2 DBD T278I/T285N (HMX3) (human, UniProt Q9NY43 227-293, T278I;T285N)
Chain of BARHL2 DBD T278I/T285N (HMX3) (Q9NY43 227-293 T278I/T285N): as the sequence (Q9NY43 227-293, stated change not applied) above, with T52I, T59N counted along it

BARHL2 DBD T278V (EMX1) = BARHL2 DBD T278V (EMX1) (human, UniProt Q9NY43 227-293, T278V)
Chain of BARHL2 DBD T278V (EMX1) (Q9NY43 227-293 T278V): as the sequence (Q9NY43 227-293, stated change not applied) above, with T52V counted along it

[3] = molecular target: BARHL2 DBD T278I (NKX1.2) (human, UniProt Q9NY43 227-293, T278I)
Chain of BARHL2 DBD T278I (NKX1.2) (Q9NY43 227-293 T278I): as the sequence (Q9NY43 227-293, stated change not applied) above, with T52I counted along it

BARHL2 DBD T285M (NANOG) = BARHL2 DBD T285M (NANOG) (human, UniProt Q9NY43 227-293, T285M)
Chain of BARHL2 DBD T285M (NANOG) (Q9NY43 227-293 T285M): as the sequence (Q9NY43 227-293, stated change not applied) above, with T59M counted along it

[4] = molecular target: BARHL2 DBD T278N/T285I (PBX1) (human, UniProt Q9NY43 227-293, T278N;T285I)
Chain of BARHL2 DBD T278N/T285I (PBX1) (Q9NY43 227-293 T278N/T285I): as the sequence (Q9NY43 227-293, stated change not applied) above, with T52N, T59I counted along it

[5] = molecular target: BARHL2 DBD T278V/T285A (ALX4) (human, UniProt Q9NY43 227-293, T278V;T285A)
Chain of BARHL2 DBD T278V/T285A (ALX4) (Q9NY43 227-293 T278V/T285A): as the sequence (Q9NY43 227-293, stated change not applied) above, with T52V, T59A counted along it

[6] = molecular target: BARHL2 DBD T278I/T285M (HOXA3) (human, UniProt Q9NY43 227-293, T278I;T285M)
Chain of BARHL2 DBD T278I/T285M (HOXA3) (Q9NY43 227-293 T278I/T285M): as the sequence (Q9NY43 227-293, stated change not applied) above, with T52I, T59M counted along it

[7] = molecular target: BARHL2 DBD T278V/T285M (MEOX2) (human, UniProt Q9NY43 227-293, T278V;T285M)
Chain of BARHL2 DBD T278V/T285M (MEOX2) (Q9NY43 227-293 T278V/T285M): as the sequence (Q9NY43 227-293, stated change not applied) above, with T52V, T59M counted along it

[8] = molecular target: BARHL2 DBD T278I/T285A (CDX1) (human, UniProt Q9NY43 227-293, T278I;T285A)
Chain of BARHL2 DBD T278I/T285A (CDX1) (Q9NY43 227-293 T278I/T285A): as the sequence (Q9NY43 227-293, stated change not applied) above, with T52I, T59A counted along it

[9] = molecular target: BARHL2 DBD T278I/T285S (DLX1) (human, UniProt Q9NY43 227-293, T278I;T285S)
Chain of BARHL2 DBD T278I/T285S (DLX1) (Q9NY43 227-293 T278I/T285S): as the sequence (Q9NY43 227-293, stated change not applied) above, with T52I, T59S counted along it

[10] = molecular target: BARHL2 DBD T278N/T285Q (SIX6) (human, UniProt Q9NY43 227-293, T278N;T285Q)
Chain of BARHL2 DBD T278N/T285Q (SIX6) (Q9NY43 227-293 T278N/T285Q): as the sequence (Q9NY43 227-293, stated change not applied) above, with T52N, T59Q counted along it

BARHL2 DBD T285A (LBX1) = BARHL2 DBD T285A (LBX1) (human, UniProt Q9NY43 227-293, T285A)
Chain of BARHL2 DBD T285A (LBX1) (Q9NY43 227-293 T285A): as the sequence (Q9NY43 227-293, stated change not applied) above, with T59A counted along it

[11] = molecular target: BARHL2 DBD T278I/T285V (HOXB13) (human, UniProt Q9NY43 227-293, T278I;T285V)
Chain of BARHL2 DBD T278I/T285V (HOXB13) (Q9NY43 227-293 T278I/T285V): as the sequence (Q9NY43 227-293, stated change not applied) above, with T52I, T59V counted along it

[12] = molecular target: BARHL2 DBD T278N/T285R (PKNOX1) (human, UniProt Q9NY43 227-293, T278N;T285R)
Chain of BARHL2 DBD T278N/T285R (PKNOX1) (Q9NY43 227-293 T278N/T285R): as the sequence (Q9NY43 227-293, stated change not applied) above, with T52N, T59R counted along it

Sequence	binding signal [1] [fold enrichment]	binding signal [2] [fold enrichment]	binding signal (BARHL2 DBD T278V (EMX1)) [fold enrichment]	binding signal [3] [fold enrichment]	binding signal (BARHL2 DBD T285M (NANOG)) [fold enrichment]	binding signal [4] [fold enrichment]	binding signal [5] [fold enrichment]	binding signal [6] [fold enrichment]	binding signal [7] [fold enrichment]	binding signal [8] [fold enrichment]	binding signal [9] [fold enrichment]	binding signal [10] [fold enrichment]	binding signal (BARHL2 DBD T285A (LBX1)) [fold enrichment]	binding signal [11] [fold enrichment]	binding signal [12] [fold enrichment]
TAAGCG	3	2.4	3.2	2.4	3.6	1.4	1.9	2.4	2.7	1.8	1.9	1.6	2.9	–	–
TAAGTG	6.2	8.6	5.9	6.1	4.4	2.5	3.7	5	4.4	6.4	6.2	2.6	6.1	4	1.3
TAACCG	2.1	2	1.6	1.5	2.3	3.7	1.9	1.5	1.5	1.9	1.7	4.1	3.5	–	4.9
TAAACG	28	4	7.8	6.6	3.8	2.8	3.3	2.5	3.1	3.7	4.7	2.4	6.3	2.4	1.6
TAAATG	12.6	1.9	5.9	5	3.4	3.3	2.2	2.9	3	3.2	4	2	4.1	4.3	–
TAATGG	7.8	1.9	7.6	8	6.2	9.1	3.7	8.4	7.6	6.2	8.1	7	4.7	7.7	–
TAATCG	9.7	12.6	8	9.4	7.6	8.1	5.1	11.4	8.5	9.9	10.9	6.7	9	5.9	2.6
TAATTG	43.5	17.6	11.2	13.1	6	10.4	4.9	11.5	8.5	14	16.2	5.8	8	13.3	1.8
